Experimental data as given in the supplement of paper PMC10849652.
About 7,900 targets were measured; listed, in parts, are those with a hit and a random draw of the rest. About 0.6% of all pairs of compound and target were hits. A number with no mark means an inactive call.

What was measured:
Test in all cases: log2 fold change, soluble protein after heating vs DMSO (PISA); higher = thermal stabilisation; K562 cells, 10 uM, 30 min; active = over 0.2 and 3.5 SD of the protein, either way, in both replicates (recomputed)
[1] = compound: NC(=O)Nc1cc(-c2cccc(F)c2)sc1C(=O)N[C@H]1CCCNC1
Outline: (§1)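 K562 cells at 2×10^6 cells/mL were exposed to 10 μM compound for 30 min, then aliquots were heated for 3 min across 48°C-58°C, pooled, and extracted in PBS containing 0.5% NP-40 at 4°C. The supernatant after 21,000xg for 90 min was taken as soluble protein and measured by TMTpro 16plex LC-MS/MS with channel sums equalised. Thermal stability is reported relative to control samples, with values from duplicates. Fold changes are given on a log2 scale.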

[2] = compound: NC(=O)c1cnc(N[C@@H]2CCCC[C@@H]2N)nc1Nc1cccc(-n2nccn2)c1
Outline: as §1

[3] = compound: NC1(c2ccc(-c3nc4ccn5c(=O)[nH]nc5c4cc3-c3ccccc3)cc2)CCC1
Outline: as §1

[4] = compound: NCC(=O)Nc1ccc(-n2nc(C(F)(F)F)cc2-c2ccc3c(ccc4ccccc43)c2)cc1
Outline: as §1

[5] = compound: Nc1ccccc1NC(=O)c1ccc(CNC(=O)OCc2cccnc2)cc1 [entinostat]
Outline: as §1

[6] = compound: O=C(CCCCCCC(=O)Nc1ccccc1)NO [vorinostat]
Outline: as §1

[7] = compound: O=C(CCCCCCNC(=O)c1cnc(N(c2ccccc2)c2ccccc2Cl)nc1)NO [citarinostat]
Outline: as §1

[8] = compound: O=C(O)c1ccc2c(c1)nc(Nc1cccc(Cl)c1)c1ccncc12 [silmitasertib]
Outline: as §1

[9] = compound: O=C1NC(=O)C(c2cnc3ccccn23)=C1c1cn2c3c(cc(F)cc13)CN(C(=O)N1CCCCC1)CC2
Outline: as §1

[10] = compound: c1cc(OCCN2CCCCC2)cc(-c2n[nH]c3ccc(-c4nnc[nH]4)cc23)c1
Outline: as §1

[11] = compound: c1cn2cc(-c3ccc4cn[nH]c4c3)nc(Nc3ccc(N4CCOCC4)cc3)c2n1 [entospletinib]
Outline: as §1

Chain of UniProt Q9NR22 (Q9NR22 whole entry, looked up): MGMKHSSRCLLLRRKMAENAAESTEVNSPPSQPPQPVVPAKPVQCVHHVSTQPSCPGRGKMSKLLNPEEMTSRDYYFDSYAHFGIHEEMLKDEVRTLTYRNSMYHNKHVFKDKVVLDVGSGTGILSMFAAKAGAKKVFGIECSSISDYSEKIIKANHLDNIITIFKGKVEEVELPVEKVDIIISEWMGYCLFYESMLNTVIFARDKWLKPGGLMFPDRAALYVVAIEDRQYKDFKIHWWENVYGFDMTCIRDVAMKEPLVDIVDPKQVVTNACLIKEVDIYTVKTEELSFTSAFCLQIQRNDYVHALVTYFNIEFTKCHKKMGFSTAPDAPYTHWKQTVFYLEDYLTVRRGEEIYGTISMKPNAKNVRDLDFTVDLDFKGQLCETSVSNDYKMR
Chain of UniProt Q15172 (Q15172 whole entry, looked up): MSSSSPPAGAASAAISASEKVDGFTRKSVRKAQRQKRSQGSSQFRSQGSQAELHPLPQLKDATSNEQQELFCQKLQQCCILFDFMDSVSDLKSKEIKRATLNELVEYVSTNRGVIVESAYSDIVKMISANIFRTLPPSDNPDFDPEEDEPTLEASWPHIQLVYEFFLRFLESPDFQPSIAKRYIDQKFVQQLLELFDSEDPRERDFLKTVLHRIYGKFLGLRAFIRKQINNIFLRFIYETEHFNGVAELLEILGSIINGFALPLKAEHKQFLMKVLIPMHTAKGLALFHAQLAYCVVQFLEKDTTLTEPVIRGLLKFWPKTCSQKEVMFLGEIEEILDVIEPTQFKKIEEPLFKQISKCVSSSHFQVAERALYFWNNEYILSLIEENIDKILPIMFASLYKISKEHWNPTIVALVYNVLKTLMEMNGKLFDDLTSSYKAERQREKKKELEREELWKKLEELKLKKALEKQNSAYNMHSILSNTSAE
Chain of UniProt Q5VU43 (Q5VU43 whole entry, looked up): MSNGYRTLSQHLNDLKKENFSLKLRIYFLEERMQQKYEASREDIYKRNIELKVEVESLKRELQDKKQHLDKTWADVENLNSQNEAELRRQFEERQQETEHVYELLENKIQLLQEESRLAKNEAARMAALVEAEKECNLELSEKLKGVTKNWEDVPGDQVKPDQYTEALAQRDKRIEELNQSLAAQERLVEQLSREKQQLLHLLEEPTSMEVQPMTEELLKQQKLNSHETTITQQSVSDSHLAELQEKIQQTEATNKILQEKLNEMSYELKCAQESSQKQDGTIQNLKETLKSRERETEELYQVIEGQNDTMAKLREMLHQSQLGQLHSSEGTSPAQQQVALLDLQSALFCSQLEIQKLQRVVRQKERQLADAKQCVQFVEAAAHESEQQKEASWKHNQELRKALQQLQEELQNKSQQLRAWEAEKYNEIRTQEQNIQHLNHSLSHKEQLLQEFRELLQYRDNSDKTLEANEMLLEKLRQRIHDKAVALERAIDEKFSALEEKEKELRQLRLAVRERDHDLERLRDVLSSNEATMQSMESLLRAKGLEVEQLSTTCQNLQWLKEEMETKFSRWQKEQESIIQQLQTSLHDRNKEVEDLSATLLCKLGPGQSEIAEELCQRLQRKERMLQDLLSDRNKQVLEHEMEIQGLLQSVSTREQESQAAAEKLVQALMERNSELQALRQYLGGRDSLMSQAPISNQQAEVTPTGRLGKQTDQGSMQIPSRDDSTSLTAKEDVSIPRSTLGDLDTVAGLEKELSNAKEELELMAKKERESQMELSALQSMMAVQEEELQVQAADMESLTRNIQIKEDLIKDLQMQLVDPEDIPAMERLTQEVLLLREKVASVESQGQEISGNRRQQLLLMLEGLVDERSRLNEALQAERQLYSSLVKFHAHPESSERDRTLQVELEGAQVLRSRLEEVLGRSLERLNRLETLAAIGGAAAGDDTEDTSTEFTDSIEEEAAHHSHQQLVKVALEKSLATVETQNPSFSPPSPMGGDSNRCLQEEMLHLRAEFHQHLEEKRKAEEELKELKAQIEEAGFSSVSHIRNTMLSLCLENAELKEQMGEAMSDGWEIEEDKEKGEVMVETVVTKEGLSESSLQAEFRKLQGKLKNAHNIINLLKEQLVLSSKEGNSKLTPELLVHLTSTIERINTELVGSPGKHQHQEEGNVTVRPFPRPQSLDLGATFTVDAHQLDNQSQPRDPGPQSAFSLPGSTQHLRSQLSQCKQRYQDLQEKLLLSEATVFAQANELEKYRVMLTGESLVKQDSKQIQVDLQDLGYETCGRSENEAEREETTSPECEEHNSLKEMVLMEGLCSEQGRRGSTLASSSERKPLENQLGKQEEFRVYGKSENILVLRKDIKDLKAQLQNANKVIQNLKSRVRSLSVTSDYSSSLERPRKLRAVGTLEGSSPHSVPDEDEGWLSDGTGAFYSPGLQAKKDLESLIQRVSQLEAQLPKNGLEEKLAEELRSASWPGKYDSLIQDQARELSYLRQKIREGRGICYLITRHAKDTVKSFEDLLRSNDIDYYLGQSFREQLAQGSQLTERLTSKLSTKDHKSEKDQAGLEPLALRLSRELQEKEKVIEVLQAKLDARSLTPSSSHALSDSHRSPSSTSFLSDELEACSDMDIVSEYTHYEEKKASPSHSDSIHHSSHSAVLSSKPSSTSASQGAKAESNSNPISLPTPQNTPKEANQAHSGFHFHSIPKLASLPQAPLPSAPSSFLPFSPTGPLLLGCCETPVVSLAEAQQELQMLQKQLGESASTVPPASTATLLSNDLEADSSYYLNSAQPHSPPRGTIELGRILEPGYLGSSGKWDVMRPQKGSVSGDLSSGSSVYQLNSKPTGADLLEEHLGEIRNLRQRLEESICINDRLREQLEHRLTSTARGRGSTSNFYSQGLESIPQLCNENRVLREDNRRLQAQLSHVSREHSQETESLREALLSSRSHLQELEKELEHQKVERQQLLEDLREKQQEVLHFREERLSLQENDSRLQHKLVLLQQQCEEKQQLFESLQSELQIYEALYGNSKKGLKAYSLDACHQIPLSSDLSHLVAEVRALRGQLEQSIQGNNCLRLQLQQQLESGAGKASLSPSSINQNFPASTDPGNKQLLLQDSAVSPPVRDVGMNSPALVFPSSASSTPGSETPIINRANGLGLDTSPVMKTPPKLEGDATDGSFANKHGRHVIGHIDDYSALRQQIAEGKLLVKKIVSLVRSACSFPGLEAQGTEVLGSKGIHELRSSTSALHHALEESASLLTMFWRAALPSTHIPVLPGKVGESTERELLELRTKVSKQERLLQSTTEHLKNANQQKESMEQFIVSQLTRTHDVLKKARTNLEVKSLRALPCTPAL
Chain of UniProt Q9BRX2 (Q9BRX2 whole entry, looked up): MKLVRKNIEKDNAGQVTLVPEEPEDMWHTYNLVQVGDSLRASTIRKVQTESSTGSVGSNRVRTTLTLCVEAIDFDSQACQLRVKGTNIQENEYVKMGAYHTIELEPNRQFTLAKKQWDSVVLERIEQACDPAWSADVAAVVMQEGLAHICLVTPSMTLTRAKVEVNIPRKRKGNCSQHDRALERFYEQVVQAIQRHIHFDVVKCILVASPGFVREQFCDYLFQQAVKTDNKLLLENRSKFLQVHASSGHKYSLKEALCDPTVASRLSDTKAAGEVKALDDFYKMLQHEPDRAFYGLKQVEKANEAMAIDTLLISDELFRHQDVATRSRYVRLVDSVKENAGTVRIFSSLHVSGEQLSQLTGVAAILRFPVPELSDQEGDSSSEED
Chain of UniProt O60925 (O60925 whole entry, looked up): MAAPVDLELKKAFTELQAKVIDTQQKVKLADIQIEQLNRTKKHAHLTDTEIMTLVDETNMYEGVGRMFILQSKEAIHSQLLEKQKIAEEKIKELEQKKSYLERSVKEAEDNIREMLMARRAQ
Chain of UniProt O15305 (O15305 whole entry, looked up): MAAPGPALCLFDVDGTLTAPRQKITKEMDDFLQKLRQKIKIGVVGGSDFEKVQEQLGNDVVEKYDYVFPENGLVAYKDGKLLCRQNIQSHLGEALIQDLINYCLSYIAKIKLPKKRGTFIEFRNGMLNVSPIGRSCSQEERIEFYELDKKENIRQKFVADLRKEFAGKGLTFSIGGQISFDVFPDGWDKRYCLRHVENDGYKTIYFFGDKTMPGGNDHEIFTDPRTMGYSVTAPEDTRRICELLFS
Chain of UniProt O43395 (O43395 whole entry, looked up): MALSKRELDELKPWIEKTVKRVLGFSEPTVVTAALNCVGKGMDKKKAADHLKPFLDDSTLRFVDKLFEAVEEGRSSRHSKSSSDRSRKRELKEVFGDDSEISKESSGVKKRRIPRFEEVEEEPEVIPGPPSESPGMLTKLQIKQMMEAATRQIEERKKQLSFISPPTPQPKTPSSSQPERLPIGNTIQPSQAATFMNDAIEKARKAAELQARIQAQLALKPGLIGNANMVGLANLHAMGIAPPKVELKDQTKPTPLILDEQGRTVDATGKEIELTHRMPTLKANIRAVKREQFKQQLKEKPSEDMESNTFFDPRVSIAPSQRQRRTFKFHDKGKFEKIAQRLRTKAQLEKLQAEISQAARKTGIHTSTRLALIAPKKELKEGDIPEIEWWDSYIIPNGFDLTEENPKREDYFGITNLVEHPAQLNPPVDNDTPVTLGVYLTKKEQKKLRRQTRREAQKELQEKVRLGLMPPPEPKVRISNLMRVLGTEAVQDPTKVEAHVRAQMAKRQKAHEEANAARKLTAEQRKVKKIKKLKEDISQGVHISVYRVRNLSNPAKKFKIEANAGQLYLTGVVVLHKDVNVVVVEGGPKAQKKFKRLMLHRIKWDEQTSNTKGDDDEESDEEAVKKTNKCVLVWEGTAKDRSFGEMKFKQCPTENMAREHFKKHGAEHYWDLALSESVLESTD
Chain of UniProt O15162 (O15162 whole entry, looked up): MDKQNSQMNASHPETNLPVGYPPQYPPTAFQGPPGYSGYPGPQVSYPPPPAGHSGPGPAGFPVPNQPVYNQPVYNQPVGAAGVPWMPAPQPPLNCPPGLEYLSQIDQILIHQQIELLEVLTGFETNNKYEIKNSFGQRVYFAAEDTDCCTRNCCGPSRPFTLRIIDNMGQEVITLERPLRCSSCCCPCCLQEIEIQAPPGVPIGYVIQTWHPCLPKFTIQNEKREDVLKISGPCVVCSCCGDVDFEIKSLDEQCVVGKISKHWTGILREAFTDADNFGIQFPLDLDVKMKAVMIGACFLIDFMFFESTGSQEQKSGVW

| Target | log2 fold change [1] | log2 fold change [2] | log2 fold change [3] | log2 fold change [4] | log2 fold change [5] | log2 fold change [6] | log2 fold change [7] | log2 fold change [8] | log2 fold change [9] | log2 fold change [10] | log2 fold change [11] |
| --- | --- | --- | --- | --- | --- | --- | --- | --- | --- | --- | --- |
| PLSCR1 (UniProt O15162) | -0.092 | -0.005 | -0.111 | -0.068 | -0.212 | -0.082 | 0.05 | 0.022 | -0.081 | -0.096 | -0.045 |
| PELO (UniProt Q9BRX2) | -0.028 | -0.089 | -0.098 | -0.174 | 0.058 | 0.064 | 0.009 | 0.054 | 0.063 | -0.057 | 0.05 |
| POLR2B (UniProt P30876) | -0.054 | 0.059 | -0.043 | -0.106 | 0.061 | -0.089 | 0 | 0.1 | 0.09 | -0.065 | 0.193 |
| PRMT8 (UniProt Q9NR22) | 0.403 (active) | -0.149 | -0.118 | -0.054 | 0.21 | 0.029 | -0.031 | -0.039 | -0.057 | -0.006 | 0 |
| PPP2R5A (UniProt Q15172) | 0.098 | 0.009 | -0.254 (active) | -0.013 | 0.094 | 0.106 | 0.114 | -0.059 | -0.044 | -0.021 | 0.001 |
| PRPF3 (UniProt O43395) | 0.026 | -0.029 | -0.099 | -0.077 | 0.064 | 0.128 | 0.194 | -0.014 | -0.063 | 0 | -0.08 |
| PFDN1 (UniProt O60925) | 0.013 | 0.003 | 0.002 | -0.047 | 0.044 | -0.056 | 0.09 | -0.029 | -0.05 | -0.001 | -0.089 |
| PRKAR2B (UniProt P31323) | -0.964 (active) | -0.152 | -0.223 | 0.016 | 0.027 | 0.112 | 0.078 | 0.008 | -0.003 | -0.013 | -0.166 |
| PMM2 (UniProt O15305) | 0.022 | 0.01 | 0.016 | -0.024 | -0.004 | 0.007 | 0.024 | -0.001 | -0.05 | -0.02 | -0.194 |
| PDE4DIP isoform 4 (UniProt Q5VU43) | 0.113 | -0.006 | 0.009 | 0.011 | 0.015 | -0.025 | 0.018 | -0.041 | -0.03 | -0.039 | 0.018 |
